Of roughly 7,900 targets only a part is listed; those with a hit were picked by preference. About 0.6% of all pairs of compound and target were hits. A number with no mark means an inactive call.
Assays:
Assay in all cases: log2 fold change, soluble protein after heating vs DMSO (PISA); higher = thermal stabilisation; K562 cells, 10 uM, 30 min; active = over 0.2 and 3.5 SD of the protein, either way, in both replicates (recomputed)
[1] = compound: CS(=O)(=O)c1ccc(-c2cnc(N)c(C(=O)Nc3ccccc3)n2)cc1
Procedure, shortened: (§1)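 Values are thermal stability changes relative to control samples and are taken from duplicates. They are stated as log2 fold changes. Before quantification by TMTpro 16plex LC-MS/MS with equalised channel sums, K562 cells at 2×10^6 cells/mL were treated with 10 μM compound for 30 min, heated in aliquots for 3 min across 48°C-58°C, pooled, extracted in PBS with 0.5% NP-40 at 4°C, and centrifuged at 21,000xg for 90 min to give the soluble supernatant.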

crizotinib = compound: C[C@@H](Oc1cc(-c2cnn(C3CCNCC3)c2)cnc1N)c1c(Cl)ccc(F)c1Cl [crizotinib]
Procedure, shortened: as §1

[2] = compound: C[C@@H]1COCCN1C2=NC(=NC(=C2)C3(CC3)S(=O)(=O)C)C4=C5C=CNC5=CC=C4
Procedure, shortened: as §1

[3] = compound: C[C@H](C1=CC=C(C=C1)C(=O)NC2=C3C=CNC3=NC=C2)N
Procedure, shortened: as §1

duvelisib = compound: C[C@H](Nc1ncnc2nc[nH]c12)c1cc2cccc(Cl)c2c(=O)n1-c1ccccc1 [duvelisib]
Procedure, shortened: as §1

gandotinib = compound: Cc1cc(Nc2cc(CN3CCOCC3)c3nc(C)c(Cc4ccc(Cl)cc4F)n3n2)n[nH]1 [gandotinib]
Procedure, shortened: as §1

tozasertib = compound: Cc1cc(Nc2cc(N3CCN(C)CC3)nc(Sc3ccc(NC(=O)C4CC4)cc3)n2)n[nH]1 [tozasertib]
Procedure, shortened: as §1

[4] = compound: Cc1cc(SCc2sc(-c3ccc(C(F)(F)F)cc3)nc2C)ccc1OCC(=O)O
Procedure, shortened: as §1

doramapimod = compound: Cc1ccc(-n2nc(C(C)(C)C)cc2NC(=O)Nc2ccc(OCCN3CCOCC3)c3ccccc23)cc1 [doramapimod]
Procedure, shortened: as §1

ispinesib = compound: Cc1ccc(C(=O)N(CCCN)[C@@H](c2nc3cc(Cl)ccc3c(=O)n2Cc2ccccc2)C(C)C)cc1 [ispinesib]
Procedure, shortened: as §1

bafetinib = compound: Cc1ccc(NC(=O)c2ccc(CN3CC[C@H](N(C)C)C3)c(C(F)(F)F)c2)cc1Nc1nccc(-c2cncnc2)n1 [bafetinib]
Procedure, shortened: as §1

[5] = compound: Cc1cccc(CC(=O)N2CCc3c2ccc(-c2cn(C)c4ncnc(N)c24)c3F)n1
Procedure, shortened: as §1

nilotinib = compound: Cc1cn(-c2cc(NC(=O)c3ccc(C)c(Nc4nccc(-c5cccnc5)n4)c3)cc(C(F)(F)F)c2)cn1 [nilotinib]
Procedure, shortened: as §1

[6] = compound: Cc1nc(Nc2n[nH]c3c2CN(C(=O)N[C@H](CN(C)C)c2ccccc2)C3(C)C)c2sccc2n1
Procedure, shortened: as §1

dasatinib = compound: Cc1nc(Nc2ncc(C(=O)Nc3c(C)cccc3Cl)s2)cc(N2CCN(CCO)CC2)n1 [dasatinib]
Procedure, shortened: as §1

[7] = compound: Cc1ncc(-c2ccnc(Nc3ccc(S(C)(=O)=O)cc3)n2)n1C(C)C
Procedure, shortened: as §1

[8] = compound: Cn1cc(-c2ccc3c(c2)CCN3C(=O)Cc2cccc(C(F)(F)F)c2)c2c(N)ncnc21
Procedure, shortened: as §1

[9] = compound: Cn1cc(-c2ccc3nnc(C(F)(F)c4ccc5ncccc5c4)n3n2)cn1
Procedure, shortened: as §1

tipifarnib = compound: Cn1cncc1[C@@](N)(c1ccc(Cl)cc1)c1ccc2c(c1)c(-c1cccc(Cl)c1)cc(=O)n2C [tipifarnib]
Procedure, shortened: as §1

mubritinib = compound: FC(F)(F)c1ccc(/C=C/c2nc(COc3ccc(CCCCn4ccnn4)cc3)co2)cc1 [mubritinib]
Procedure, shortened: as §1

Chain of UniProt Q15796 (Q15796 whole entry, looked up): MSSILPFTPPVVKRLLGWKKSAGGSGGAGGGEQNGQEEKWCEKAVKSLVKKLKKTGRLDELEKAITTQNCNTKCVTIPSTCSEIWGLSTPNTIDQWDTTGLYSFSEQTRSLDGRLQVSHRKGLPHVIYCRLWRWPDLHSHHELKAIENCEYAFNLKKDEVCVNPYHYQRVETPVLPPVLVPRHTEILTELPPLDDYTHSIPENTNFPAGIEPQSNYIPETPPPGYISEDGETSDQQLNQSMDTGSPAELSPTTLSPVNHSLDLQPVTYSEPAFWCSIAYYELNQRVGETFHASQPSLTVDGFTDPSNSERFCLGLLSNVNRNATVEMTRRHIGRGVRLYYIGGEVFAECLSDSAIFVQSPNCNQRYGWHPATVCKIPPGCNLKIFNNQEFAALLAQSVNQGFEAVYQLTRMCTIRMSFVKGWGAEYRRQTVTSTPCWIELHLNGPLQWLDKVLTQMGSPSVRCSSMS
Chain of UniProt P53597 (P53597 whole entry, looked up): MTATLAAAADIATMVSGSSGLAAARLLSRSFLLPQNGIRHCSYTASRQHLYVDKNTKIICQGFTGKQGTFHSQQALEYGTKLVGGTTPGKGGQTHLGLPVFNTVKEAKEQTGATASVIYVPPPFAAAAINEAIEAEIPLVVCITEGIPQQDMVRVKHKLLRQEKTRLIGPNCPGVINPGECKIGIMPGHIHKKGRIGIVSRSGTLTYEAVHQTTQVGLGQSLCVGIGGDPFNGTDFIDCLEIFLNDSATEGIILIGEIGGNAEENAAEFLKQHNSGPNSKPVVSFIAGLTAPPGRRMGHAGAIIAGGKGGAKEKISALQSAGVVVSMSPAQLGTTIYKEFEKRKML
Chain of UniProt Q9UHB9 (Q9UHB9 whole entry, looked up): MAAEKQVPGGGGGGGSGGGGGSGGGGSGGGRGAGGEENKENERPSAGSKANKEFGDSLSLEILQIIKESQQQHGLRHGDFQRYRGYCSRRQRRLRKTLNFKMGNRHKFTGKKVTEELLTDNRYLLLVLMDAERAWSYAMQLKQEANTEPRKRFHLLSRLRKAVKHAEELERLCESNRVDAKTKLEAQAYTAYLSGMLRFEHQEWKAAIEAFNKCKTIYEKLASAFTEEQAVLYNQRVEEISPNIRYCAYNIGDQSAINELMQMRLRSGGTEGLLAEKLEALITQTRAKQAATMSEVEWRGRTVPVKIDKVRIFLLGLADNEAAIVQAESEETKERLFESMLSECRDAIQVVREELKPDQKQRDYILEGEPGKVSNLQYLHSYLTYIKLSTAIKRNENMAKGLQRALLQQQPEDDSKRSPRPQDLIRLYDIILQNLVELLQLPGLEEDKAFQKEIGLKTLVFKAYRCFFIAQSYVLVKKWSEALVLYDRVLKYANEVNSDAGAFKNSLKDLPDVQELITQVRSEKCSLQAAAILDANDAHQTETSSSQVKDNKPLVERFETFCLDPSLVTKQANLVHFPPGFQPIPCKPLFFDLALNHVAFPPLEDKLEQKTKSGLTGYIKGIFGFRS
Chain of UniProt Q9P289 (Q9P289 whole entry, looked up): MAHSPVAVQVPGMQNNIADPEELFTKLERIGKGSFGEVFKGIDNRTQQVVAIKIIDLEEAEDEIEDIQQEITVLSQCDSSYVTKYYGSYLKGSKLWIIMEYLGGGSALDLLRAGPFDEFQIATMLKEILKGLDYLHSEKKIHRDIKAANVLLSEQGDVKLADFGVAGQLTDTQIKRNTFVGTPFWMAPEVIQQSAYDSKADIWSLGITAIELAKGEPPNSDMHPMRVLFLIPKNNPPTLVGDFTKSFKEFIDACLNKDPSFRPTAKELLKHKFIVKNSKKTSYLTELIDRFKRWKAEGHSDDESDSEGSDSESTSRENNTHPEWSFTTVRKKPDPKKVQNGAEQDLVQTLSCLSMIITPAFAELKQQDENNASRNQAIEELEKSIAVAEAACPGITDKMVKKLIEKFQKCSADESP
Chain of UniProt Q9UNL2 (Q9UNL2 whole entry, looked up): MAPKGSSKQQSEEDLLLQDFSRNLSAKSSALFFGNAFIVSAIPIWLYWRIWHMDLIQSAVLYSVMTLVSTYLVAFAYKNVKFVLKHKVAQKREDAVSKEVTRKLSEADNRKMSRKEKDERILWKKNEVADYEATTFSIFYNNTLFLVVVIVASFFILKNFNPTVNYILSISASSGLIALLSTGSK
Chain of UniProt Q08170 (Q08170 whole entry, looked up): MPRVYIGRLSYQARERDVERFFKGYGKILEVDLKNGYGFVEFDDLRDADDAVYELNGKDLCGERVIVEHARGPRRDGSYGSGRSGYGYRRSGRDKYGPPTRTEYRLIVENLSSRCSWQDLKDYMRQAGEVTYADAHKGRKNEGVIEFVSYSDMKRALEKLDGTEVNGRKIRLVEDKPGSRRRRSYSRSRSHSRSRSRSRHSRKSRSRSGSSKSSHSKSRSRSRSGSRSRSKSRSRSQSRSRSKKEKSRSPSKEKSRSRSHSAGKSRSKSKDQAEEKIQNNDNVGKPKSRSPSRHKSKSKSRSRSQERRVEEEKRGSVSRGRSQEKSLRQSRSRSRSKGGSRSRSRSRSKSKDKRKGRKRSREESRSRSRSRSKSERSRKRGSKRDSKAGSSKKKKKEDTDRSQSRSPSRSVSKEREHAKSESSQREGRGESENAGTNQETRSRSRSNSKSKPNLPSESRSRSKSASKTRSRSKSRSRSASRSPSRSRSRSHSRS
Chain of UniProt P05455 (P05455 whole entry, looked up): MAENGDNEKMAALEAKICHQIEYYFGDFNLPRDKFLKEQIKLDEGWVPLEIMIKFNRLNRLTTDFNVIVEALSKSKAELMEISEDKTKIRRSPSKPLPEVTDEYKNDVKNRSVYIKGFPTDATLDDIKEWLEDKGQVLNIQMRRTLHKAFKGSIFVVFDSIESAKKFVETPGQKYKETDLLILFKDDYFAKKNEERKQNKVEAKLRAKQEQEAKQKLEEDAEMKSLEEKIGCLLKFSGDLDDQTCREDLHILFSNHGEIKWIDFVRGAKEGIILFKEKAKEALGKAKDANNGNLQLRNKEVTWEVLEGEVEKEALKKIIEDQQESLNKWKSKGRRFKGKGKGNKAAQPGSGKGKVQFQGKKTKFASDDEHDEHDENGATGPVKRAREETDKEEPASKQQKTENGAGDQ
Chain of UniProt Q86UE8 (Q86UE8 whole entry, looked up): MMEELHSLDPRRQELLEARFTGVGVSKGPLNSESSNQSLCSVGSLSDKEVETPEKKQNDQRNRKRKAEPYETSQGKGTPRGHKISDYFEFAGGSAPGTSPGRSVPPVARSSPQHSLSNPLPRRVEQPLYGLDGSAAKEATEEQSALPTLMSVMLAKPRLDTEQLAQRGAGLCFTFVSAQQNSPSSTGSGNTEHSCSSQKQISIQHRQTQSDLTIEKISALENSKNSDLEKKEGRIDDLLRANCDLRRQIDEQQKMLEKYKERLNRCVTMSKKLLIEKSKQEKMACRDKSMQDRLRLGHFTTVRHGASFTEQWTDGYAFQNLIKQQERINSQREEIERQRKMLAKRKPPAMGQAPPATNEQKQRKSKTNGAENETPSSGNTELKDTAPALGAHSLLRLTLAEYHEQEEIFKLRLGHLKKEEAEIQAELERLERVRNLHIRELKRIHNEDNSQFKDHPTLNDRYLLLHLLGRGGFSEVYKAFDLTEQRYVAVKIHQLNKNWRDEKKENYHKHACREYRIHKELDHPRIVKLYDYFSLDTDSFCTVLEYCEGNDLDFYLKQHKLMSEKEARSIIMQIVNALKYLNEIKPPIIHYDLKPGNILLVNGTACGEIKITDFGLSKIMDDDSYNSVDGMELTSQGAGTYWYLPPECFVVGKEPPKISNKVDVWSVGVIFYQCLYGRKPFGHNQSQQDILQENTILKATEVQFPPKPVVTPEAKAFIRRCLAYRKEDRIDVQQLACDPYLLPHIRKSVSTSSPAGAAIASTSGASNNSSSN

| Target | log2 fold change [1] | log2 fold change (crizotinib) | log2 fold change [2] | log2 fold change [3] | log2 fold change (duvelisib) | log2 fold change (gandotinib) | log2 fold change (tozasertib) | log2 fold change [4] | log2 fold change (doramapimod) | log2 fold change (ispinesib) | log2 fold change (bafetinib) | log2 fold change [5] | log2 fold change (nilotinib) | log2 fold change [6] | log2 fold change (dasatinib) | log2 fold change [7] | log2 fold change [8] | log2 fold change [9] | log2 fold change (tipifarnib) | log2 fold change (mubritinib) |
| --- | --- | --- | --- | --- | --- | --- | --- | --- | --- | --- | --- | --- | --- | --- | --- | --- | --- | --- | --- | --- |
| SSB (UniProt P05455) | -0.159 | 0.022 | -0.085 | -0.05 | -0.033 | -0.103 | 0.048 | 0.003 | 0.013 | -0.02 | -0.022 | -0.018 | -0.057 | -0.125 | -0.06 | -0.123 | -0.048 | -0.02 | 0.051 | -0.111 |
| SRP68 (UniProt Q9UHB9) | 0.004 | -0.134 | -0.02 | 0.15 | -0.017 | -0.064 | 0.054 | 0.112 | 0.029 | -0.209 | 0.043 | 0.054 | -0.118 | -0.063 | -0.098 | 0.055 | -0.026 | -0.08 | -0.119 | 0.012 |
| SRSF4 (UniProt Q08170) | -0.055 | 0.011 | -0.248 | 0 | -0.064 | 0.077 | 0.071 | 0.031 | 0.073 | -0.021 | 0.215 | -0.064 | 0.013 | -0.602 (active) | 0.109 | 0.028 | -0.166 | -0.14 | 0.127 | -0.109 |
| SUCLG1 (UniProt P53597) | 0.016 | -0.028 | 0.079 | -0.072 | 0.067 | -0.048 | -0.033 | -0.004 | -0.019 | -0.012 | -0.065 | -0.01 | -0.077 | 0.029 | -0.025 | -0.008 | 0.027 | 0.078 | -0.008 | -0.273 (active) |
| SSR3 isoform 2 (UniProt Q9UNL2) | 0.021 | -0.043 | 0.05 | -0.458 (active) | 0.012 | 0.281 | 0.003 | -0.038 | 0.034 | 0.021 | -0.064 | 0.034 | -0.006 | 0.029 | 0.006 | -0.047 | 0.107 | -0.167 | 0.084 | 0.049 |
| STK26 (UniProt Q9P289) | -0.019 | -0.308 (active) | 0.123 | 0.049 | -0.01 | -0.061 | -0.11 | -0.01 | -0.034 | -0.146 | -0.057 | 0.026 | -0.089 | 0.198 | -0.319 (active) | -0.057 | -0.058 | 0.015 | -0.036 | -0.036 |
| TLK2 isoform 2 (UniProt Q86UE8) | -0.063 | -0.031 | 0.139 | -0.095 | -0.007 | 0.165 | -0.047 | -0.07 | -0.042 | 0.019 | -0.051 | -0.042 | 0.006 | -0.407 (active) | -0.01 | 0.007 | 0.046 | -0.033 | 0.01 | -0.001 |
| SMAD2 (UniProt Q15796) | 0.132 | 0.255 | -0.015 | 0.012 | 0.038 | 0.045 | 0.086 | 0.071 | -0.04 | -0.019 | -0.019 | -0.037 | -0.085 | -0.123 | -0.13 | -0.14 | 0.023 | 0.057 | 0.012 | 0.022 |
